Assay outcomes (PubChem BioAssay)
Rpn11 block: Rpn11 (PSMD14) deubiquitinase inhibitors, primary screen, biochemical, fluorescence polarization, uHTS | human 26S proteasome, Ub4-pepOG fluorescence polarization; 20S core pre-blocked with epoxomicin | hit rate 0.59% among 360,000 | inhibition, % at 20 µM | 26S proteasome non-ATPase regulatory subunit 14 (Homo sapiens), O00487;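 active = inhibition at 20 µM, scaled to each plate's controls, above about 33%, limit read from the data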
Target sequence (O00487 whole entry, looked up): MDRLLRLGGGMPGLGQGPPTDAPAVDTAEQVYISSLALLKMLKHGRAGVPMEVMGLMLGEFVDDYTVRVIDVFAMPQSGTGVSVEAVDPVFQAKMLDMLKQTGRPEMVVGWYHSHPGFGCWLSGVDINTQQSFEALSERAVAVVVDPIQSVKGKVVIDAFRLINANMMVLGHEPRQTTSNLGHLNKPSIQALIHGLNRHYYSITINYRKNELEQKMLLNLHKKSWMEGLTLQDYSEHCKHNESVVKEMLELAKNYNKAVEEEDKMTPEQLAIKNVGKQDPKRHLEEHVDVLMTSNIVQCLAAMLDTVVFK
TPT1 inhibitor: Candida albicans TPT1 enzyme inhibitors, primary screen, biochemical, fluorescence polarization; inhibition, % at 5 µM; recombinant caTPT1, FP RNA substrate dephosphorylation; hit rate 0.81% among 300,000; AID 1962, 2009;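 active = inhibition above the mean of all tested compounds plus 3 SD, set per screening campaign, cut at about 24% in these data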;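 note: plate controls were DMSO alone for no effect and ferristatin control at 100 nM for full effect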
CendR NRP1 mod: modulators of CendR peptide binding to NRP-1, primary screen, biochemical, fluorescence polarization, uHTS. Neuropilin-1 (Homo sapiens), O14786. FAM-RPARPAR peptide binding to NRP-1. inhibition, % at 25 µM. hit rate 0.85% among 360,000. AID 602438, 2012;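 active = inhibition or corrected inhibition above about 18%, plus a signal ratio from 0.5 to 1.5, limit read from the data, passing the limit was not always enough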
PHOSPHO1 block: PubChem AID 1565 | hit rate 1.1% among 290,000 | inhibition, % at 13.3 µM | recombinant PHOSPHO1, absorbance phosphatase assay | Phosphoethanolamine/phosphocholine phosphatase (Homo sapiens), Q8TCT1; in the data active = inhibition above about 60%
Target sequence (Q8TCT1 whole entry, looked up): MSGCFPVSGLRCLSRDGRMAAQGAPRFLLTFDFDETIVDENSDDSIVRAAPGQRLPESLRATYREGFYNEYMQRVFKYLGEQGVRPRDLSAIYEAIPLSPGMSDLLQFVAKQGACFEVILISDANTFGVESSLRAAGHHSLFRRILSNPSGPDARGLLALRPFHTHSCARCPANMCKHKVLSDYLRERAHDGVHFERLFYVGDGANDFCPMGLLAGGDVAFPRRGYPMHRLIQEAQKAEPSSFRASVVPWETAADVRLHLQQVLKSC
HNF4A DNA FP: change in binding of human HNF4A to DNA, primary screen, biochemical, fluorescence polarization, FITC-DNA; hit rate 0.3% among 360,000; activity change, % at 10 µM; Hepatocyte nuclear factor 4-alpha (Homo sapiens), P41235; AID 1224865, 2016; 1 h; in the data active = activity change above about 30%, passing the limit was not always enough
Fh CTSL1 inh: Fasciola hepatica cathepsin L1 inhibitors, primary screen, counter-screen for PFM18AAP inhibitor project, biochemical, QFRET, fluorogenic peptide substrate; recombinant F. hepatica cathepsin L1, Z-Leu-Arg-MCA fluorescence; inhibition, % at 5.96 µM; hit rate 0.49% among 300,000;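 active = inhibition above the mean of all tested compounds plus 3 SD, set per screening campaign, cut at about 17% in these data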;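 note: 0% = plate median of test compound wells and 100% = 1 µM Z-Phe-Ala-diazomethylketone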
An asterisk follows results filed as active; / = no result shown. Only some compounds are listed: those with a hit (about 3.3% of all), similar ones and a draw of the others.

SMILES	Rpn11 block	TPT1 inhibitor	CendR NRP1 mod	PHOSPHO1 block	HNF4A DNA FP	Fh CTSL1 inh
COc1ccc(CC(C(=O)Nc2ccc(OC)cc2)c2nn[nH]n2)cc1 (centres undefined)	-6	-3	7	40	2	2
c1ccc(-c2nn3c(Cn4cnc5ccccc54)nnc3s2)cc1	-1	-1	-2	66*	0	5
O=C(NCc1cccc(C(F)(F)F)c1)c1csc([C@@H]2C[C@H](O)[C@@H](CO)O2)n1	2	/	6	/	-1	/
Cc1ccc2oc(=O)c(/C=C(\O)c3ccccc3)nc2c1	3	-2	42*	-20	-2	2
CCOC(=O)c1c(C)c(-c2ccccc2)n(CC(=O)NCCCN(CC)CC)c1C	-9	-2	-3	4	2	-3
Cc1sc2nc(CSCC(=O)N(CCC#N)c3ccccc3)[nH]c(=O)c2c1C	42*	23	-32	-3	19	-4
O=C1SC(SC(=Nc2ccccc2)Nc2ccccc2)C(=O)N1c1ccccc1 (centres undefined)	-2	1	10	-3	4	-1
CC(C)c1c(C(=O)N/N=C/C2CC=CCC2)nnn1-c1nonc1N (centres undefined)	2	1	-1	17	-7	-6
Cc1ccc(NC(=O)CSc2nccn2Cc2ccccc2)cc1C	4	-4	0	86*	0	-2
O=C(Cc1ccc(Cl)cc1)Nc1ccccc1CO	-2	-3	13	3	1	-4
CC1(C)NC(=O)N(CC(=O)OCC(=O)c2ccc(Cl)s2)C1=O	4	/	0	/	1	/
COC(=O)CN(C#N)c1nc(NC(C)C)nc(NC(C)C)n1	4	3	-7	-6	0	69*
O=C(N/N=C/c1cccs1)c1cc(-c2cccc3ccccc23)n[nH]1	-1	0	-6	-12	-2	-3
COC(=O)c1ccc2c(c1O)C(=O)c1ccccc1C2=O	-9	-43	-9	38	0	26*
CC1CN(C(C)C)C(=S)N(c2ccccc2)C1=O (centres undefined)	2	/	2	/	-6	/
N#Cc1c(-c2cccnc2)c2c([nH]c1=S)CCCC2	-1	1	15	74*	1	0
Cc1cc(NC(=O)COC(=O)C2CCN(S(=O)(=O)c3ccccc3)CC2)c([N+](=O)[O-])cc1C	7	-2	23*	22	-2	-1
CC(C(=O)OCC(=O)Nc1ccc2c(c1)OCO2)N1C(=O)c2ccccc2C1=O (centres undefined)	-8	-8	22*	-30	4	0
CC(=O)N1N=C2c3ccccc3CCC2C1c1cccs1 (centres undefined)	-13	2	-6	16	1	-1
CC1(C)C(=O)NC(=O)N1Cc1ccccc1	-1	-3	7	/	-1	2
Cc1cccc(OC(=O)CN2C(=O)C3C4CCC(C4)C3C2=O)c1C (centres undefined)	0	1	-11	-152	-1	2
O=C1C(Cl)=C(Nc2ccccc2O)C(=O)N1c1ccccc1	/	4	-25	60*	1	73*
CCOC(=O)c1c(OCC)[nH]c2c1cc(O)c1ccccc12	-22	-25	-6	67*	3	-1
O=C1CN(C(=O)Cn2ncc(Cl)c(Cl)c2=O)c2ccccc2N1	-4	/	-8	4	-1	/
CC(C)OCCCn1c(=S)[nH]c2ccc(N3CCOCC3)cc2c1=O	-7	5	-10	0	2	0
SMILES	Rpn11 block	TPT1 inhibitor	CendR NRP1 mod	PHOSPHO1 block	HNF4A DNA FP	Fh CTSL1 inh
O=C(CN1C2=NCCN2c2ccccc21)c1ccco1	0	0	32*	-11	7	1
O=C(NCc1cccs1)Nc1cccs1	-1	-6	-1	68*	3	2
O=S1(=O)NC(C2CC2c2ccccc2)CCO1 (centres undefined)	-2	2	23*	-24	0	2
CN(C(=O)COC(=O)COc1ccc(Cl)cc1Cl)c1c(N)n(Cc2ccccc2)c(=O)[nH]c1=O	8	1	-1	/	-1	-4
CCOC(=O)c1cn(Cc2ccccc2)c(C(=O)OC(C)(C)C)c1O	-16	-1	12	/	0	4
CN(C)c1cccc2c1c(NC(=O)c1ccc(F)cc1)nn2C	0	-1	1	62*	-2	2
CCN1/C(=C/c2ccc3ccccc3[n+]2CCCS(=O)(=O)[O-])C=Cc2cc(C)ccc21	14	/	-12	-113	7	/
O=C(NCC1CCCO1)c1ccc(Cl)c(S(=O)(=O)Nc2ccccc2)c1 (centres undefined)	-8	1	-2	8	3	-1
O=c1[nH]c(CSc2nc3ccccc3s2)nc2ccccc12	1	0	6	11	2	-4
CC1=CC(=O)[C@H]2C(C)(C)CCC[C@]2(C)[C@@]1(O)CO	-2	0	9	8	1	49*
CCOc1ccc(C(=O)NC(C(=O)NCCc2ccc(OC(F)F)cc2)C(C)C)cc1 (centres undefined)	14	-2	23*	32	-3	7
Cc1cccc(COCC(CC(C)C)N2CCN(C(=O)c3ccc(C(F)(F)F)cc3)CCC2=O)c1 (centres undefined)	-3	2	-1	8	4	3
Cc1noc(C)c1S(=O)(=O)Nc1ccc(C(C)C)cc1	-1	0	18*	44	-4	0
O=C(c1ccco1)N1CCN(C(=O)c2cc(-c3ccccc3)nc3ccccc23)CC1	2	0	-7	28	0	2
CCc1nc2c(OCc3ccccc3C)cccn2c1N(C)C(=O)CC(C)C	3	/	-3	/	0	/
CCOc1cc(N2CCOCC2)c(OCC)cc1NC(=O)CSc1n[nH]c(N)n1	-7	1	9	-3	0	21*
Cc1occc1C(=O)N/N=C/c1c(O)ccc2ccccc12	2	2	-7	17	0	4
O=C(COC(=O)c1ccc([N+](=O)[O-])s1)NCc1ccc(F)cc1	-5	0	-38	-2	-3	80*
Cc1cccc(NCC(=O)NNC(=S)Nc2ccccc2)c1	6	-2	2	-76	-2	-3
CC1CCC2(CC1)NC(=O)N(NC(=O)CCl)C2=O (centres undefined)	1	-2	0	24	1	17*
Cc1c(NC(=O)CSc2nnc3c4ccccc4n(CCc4ccccc4)c3n2)c(=O)n(-c2ccccc2)n1C	-22	2	18	64*	3	-2
C=C(C)C1CCC(C)=C1CC(C)(C)/C=N\n1cnnc1 (centres undefined)	-3	-3	-4	-36	-3	9
CCOc1ccccc1CNC(=O)c1cc2oc3ccccc3c2n1CC	3	-3	7	2	-5	-2
COc1ccc(Nc2nc(C)nc3c2nnn3Cc2ccccc2Cl)c(OC)c1	5	0	-10	25	6	2
